# Screening data: PubChem, National Center for Advancing Translational Sciences (NCATS)
# HTT ATP protect – qHTS Multiplex Assay to Identify Dual Action Probes in a Cell Model of Huntington: Cytoprotection (ATP); AID 1471, 2008; hit rate 0.14% among 230,000; PC12 HTT-Q103 induced, cytoprotection, ATP luminescence, 40 h; Potency, µM (doses to about 56.4 µM), for inactives: cytoprotection (ATP increase), usual class: activators; further: % of control where 0% means no effect; nearly all actives have a fitted effect of over 45% in size
#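 Compounds were screened for protection of PC12 cells against cell death after tebufenozide induction (100 nM final) of mutant Huntingtin exon 1 (Q103) fused to GFP.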
# HPGD inh – qHTS Assay for Inhibitors of HPGD (15-Hydroxyprostaglandin Dehydrogenase) | 15-hydroxyprostaglandin dehydrogenase [NAD(+)] (Homo sapiens), P15428 | purified HPGD, NADH fluorescence kinetic, PGE2 substrate | Potency, µM, for inactives: at the top dose activity change, negative = inhibition, most hits filed as inhibitors | hit rate 4.3% among 150,000; active means well fitted inhibition curve with a large enough effect, not every such curve was filed as active; inconclusive means small, poorly fitted or top-dose-only effect, or another doubt; inactive means no such curve, though single readings can be large or run the other way; further: on the % scale 0 is the no-effect control and ±100 the full control effect
# Target sequence (P15428 whole entry, looked up): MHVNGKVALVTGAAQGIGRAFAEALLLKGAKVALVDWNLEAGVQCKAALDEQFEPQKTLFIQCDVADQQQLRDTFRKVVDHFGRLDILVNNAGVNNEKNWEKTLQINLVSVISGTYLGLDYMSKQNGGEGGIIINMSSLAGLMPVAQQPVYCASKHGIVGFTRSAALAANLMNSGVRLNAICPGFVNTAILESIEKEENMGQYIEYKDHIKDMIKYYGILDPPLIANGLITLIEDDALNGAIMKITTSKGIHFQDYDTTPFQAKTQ
#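 NADH formation kinetics: reaction with 30 uM PGE2 and 1 mM NAD+ (final), 20 nM enzyme, Tris-HCl pH 8 with Tween 20, after 15 min compound preincubation at room temperature. Fluorescence change, last versus first of five reads.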
# HTT aggregate – qHTS Multiplex Assay to Identify Dual Action Probes in a Cell Model of Huntington: Aggregate Formation (GFP). AID 1688, 2009. Potency, µM (doses to about 46.1 µM), without a hit: top-dose activity change, negative = inhibition, usual class: inhibitors. PC12 HttQ103-GFP aggregates, Acumen cytometry, 40 h. hit rate 1.1% among 220,000; further: on the % scale 0 is the no-effect control and ±100 the full control effect; nearly all actives have a fitted effect of over 60% in size
#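 Read-out: GFP aggregate count by laser scanning cytometer (488 nm excitation, 500-530 nm emission, 1–25 µm objects >6 SD above background). Cells: PC12, inducible HTTex1-Q103-GFP, 100 nM tebufenozide; compounds titrated.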
# LMNA splice mod – qHTS Assay for Modulators of Lamin A Splicing; HeLa LMNA splicing GFP/RFP minigene ratio, 48 h; Potency, µM (titrated, usually from 46.1 µM), inactives show at the highest dose ratio change, negative = inhibition, usual class: inhibitors; hit rate 0.01% among 200,000; active means well fitted inhibition curve with a large enough effect in the signal ratio, with a control signal flat, not every such curve was filed as active; inconclusive means small, poorly fitted or top-dose-only effect, or effect the other way, or a change in a side signal; the % refers to the signal ratio; further: on the % scale 0 is the no-effect control and ±100 the full control effect
#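 S3 HeLa stable clones carrying a lamin A-EGFP splicing minigene plus DsRed2 were seeded at 600 cells/well in Opti-MEM with 2% FBS, pin-dosed and incubated 48 h at 37°C. Acumen cytometry (488 nm) gave the GFP/RFP total-intensity ratio.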
# ALDH1A1 inh – qHTS Assay for Inhibitors of Aldehyde Dehydrogenase 1 (ALDH1A1) | Potency, µM (series often up to 75.3 µM), inactives show at the highest dose activity, negative = inhibition, usual class: inhibitors | hit rate 7.3% among 220,000 | Purified ALDH1A1, NADH fluorescence, propionaldehyde substrate | Aldehyde dehydrogenase 1A1 (Homo sapiens), P00352; active means well fitted inhibition curve with a large enough effect, not every such curve was filed as active; inconclusive means small, poorly fitted or top-dose-only effect, or another doubt; inactive means no such curve, though single readings can be large or run the other way;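 further: plate controls were no enzyme wells and a reference inhibitor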
# Target sequence (P00352 whole entry, looked up): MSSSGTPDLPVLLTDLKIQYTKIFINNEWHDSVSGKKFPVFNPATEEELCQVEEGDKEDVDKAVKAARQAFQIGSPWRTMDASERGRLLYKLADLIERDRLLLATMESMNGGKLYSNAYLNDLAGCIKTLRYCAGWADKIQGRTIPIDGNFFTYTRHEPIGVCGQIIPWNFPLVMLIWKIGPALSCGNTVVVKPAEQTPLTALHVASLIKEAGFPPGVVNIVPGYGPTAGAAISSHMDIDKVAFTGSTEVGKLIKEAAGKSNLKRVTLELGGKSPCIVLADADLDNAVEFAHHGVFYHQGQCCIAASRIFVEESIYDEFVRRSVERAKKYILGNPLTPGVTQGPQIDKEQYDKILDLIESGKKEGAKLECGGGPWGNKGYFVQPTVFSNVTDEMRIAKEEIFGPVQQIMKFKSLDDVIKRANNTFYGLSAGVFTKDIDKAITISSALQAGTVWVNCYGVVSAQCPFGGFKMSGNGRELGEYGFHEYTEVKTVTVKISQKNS
# * hit, by the source's call; ? = inconclusive; . = no result given; ! = not active in a repeat; [ ] = another dose, or the depositor's remark. Only some compounds are listed: those with a hit (about 8.8% of all), similar ones and a draw of the others. Unless noted, the call rests on the fitted dose curve; in most records, active means well fitted curve in the direction sought with a large enough effect; inconclusive means small, poorly fitted or top-dose-only effect, or another doubt; inactive means no such curve, though single readings can be large; an effect the other way counts as inactive or inconclusive. Potency means the concentration at half of the fitted maximal effect.
SMILES,HTT ATP protect,HPGD inh,HTT aggregate,LMNA splice mod,ALDH1A1 inh
NNC(=O)c1sc(-c2ccccc2)cc1N,-39%,.,-21%,-6%[46 µM],28µM*
N#Cc1cc2c(nc1SCc1cccnc1)CCC2,-13%[0.074 µM],-20%,2%,1%,?
Cc1cccc(C)c1Nc1ncnc(N)c1[N+](=O)[O-],3%[10 µM],0%,-13%,-9%,15%
Nc1c(C(=O)NCc2ccc3c(c2)OCO3)nnn1Cc1ccc(Br)cc1,4%[10 µM],.,6%[9.22 µM],.,.
CC(=O)OC/C=C(C)/C=C/C=C(C)/C=C/C1=C(C)CCCC1(C)C,9%,-6%,.,.,22µM*!
CC1(C)CC(=O)C(C=Nc2cc(C(=O)c3ccccc3)ccc2N)=C(O)C1,-20%,.,-4%,?,11µM*
CCCCSc1nnc(CNC(=O)C23CC4CC(CC(C4)C2)C3)n1Cc1ccccc1,6%[10 µM],-8%,-21%,-5%,-4%
Cc1ccc(C(=O)NC(=S)NNC(=O)c2ccccc2[N+](=O)[O-])cc1,25%[10 µM],40µM*,-29%,?,22µM*
O=C(NCc1cccs1)C1CCCN(S(=O)(=O)c2ccc3c(c2)OCO3)C1 (stereo unspecified),-13%,.,-9%,3%,-4%
CCCCNC(=O)c1ccc(NC(=O)C2CCCO2)cc1 (stereo unspecified),-2%[1.9 µM],?,17%,9%,-7%
CC1CCCN(CCOc2ccc3ccccc3c2Br)C1 (stereo unspecified),-43%,.,-2%,-24%[46 µM],?
Cc1nc(CN(C)C(=O)c2ccccc2OC2CCN(S(C)(=O)=O)CC2)cs1,16%[10 µM],.,-3%[9.22 µM],.,1%
Cc1cccc(S(=O)(=O)c2cn(C)c3cc(N4CCN(c5ccc(F)cc5)CC4)c(F)cc3c2=O)c1,.,.,.,-11%[46 µM],.
CN(C)c1ccc(/C=N/n2c(COc3ccccc3)n[nH]c2=S)cc1,-3%[0.074 µM],13µM*,-4%,-12%,25µM*
CCOC(=O)c1c(NC(=O)Cn2cnc([N+](=O)[O-])n2)sc2c1CCC(C)C2 (stereo unspecified),2%,-4%,4%,13%[0.0737 µM],-2%
C/C=N/NC(=O)c1cc(Br)ccc1O,18%[10 µM],-17%,8%,-21%,12%
Cc1cccc(N2CCN(C(c3cccs3)c3nnnn3C(C)(C)C)CC2)c1C (stereo unspecified),11%[10 µM],-16%,11µM*,5%,-3%
CCOC(=O)C1=C(C)Nc2ccccc2N=C1NC(=O)C(c1ccccc1)c1ccccc1,1%[10 µM],.,1%,.,0.14µM*
Cc1oc(C(C)(C)C)cc1C(=O)N1CCN(C(c2ccccc2)c2ccccc2)CC1,-10%[10 µM],.,-1%[9.22 µM],8%[46 µM],8.9µM*
O=C1N(Cc2ccc(F)cc2Cl)c2ccccc2C12OCCCO2,-9%,-7%,-4%[9.22 µM],15%,-13%
COc1cc(OC)c(OC)cc1CNCCSc1nnnn1-c1ccccc1,.,.,.,19%[46 µM],.
COc1cc(/C=C2\SC(=S)NC2=O)ccc1OS(=O)(=O)c1ccccc1,11%[10 µM],8.9µM*,?,?,6.3µM*
CCOC(=O)N1CCc2c(sc(NC(=O)c3ccc(S(=O)(=O)N4CCCC4)cc3)c2C#N)C1,2%[10 µM],-21%,-30%,?,?
COc1ccc(N2CCN(C(=O)c3cnc(N4CCCC4)nc3C)CC2)cc1,.,.,.,7%[46 µM],.
CC1CCCC(C)N1/N=C/C=C/c1ccccc1[N+](=O)[O-] (stereo unspecified),10%[10 µM],.,9%,-16%[46 µM],3.5µM*
SMILES,HTT ATP protect,HPGD inh,HTT aggregate,LMNA splice mod,ALDH1A1 inh
Cc1ccc(Oc2ccc(C(=O)NCc3ccncc3)cc2)cc1,-96%,.,11µM*,5%[9.22 µM],-5%
CCOc1cccc(C(=O)NC2CCCCC2)c1,-11%,28µM*,-16%,-16%,1%
COc1cccc(CNC(=O)c2cc(S(=O)(=O)N3CCCCCC3)cn2C)c1,.,.,.,-30%[46 µM],.
CCc1ccccc1N=C1S/C(=C/c2ccccc2OCC(=O)N2CCOCC2)C(=O)N1C,14%[10 µM],-4%,-14%,?,1%
CCOC(=O)CC(=O)CSc1nc(C)nc2c1oc1ccccc12,-6%,?,1.1µM*,4%,?
CN[C@@H]1[C@H](O[C@@H]2O[C@H](CO)[C@@H](N)[C@H](O)[C@@H]2O)O[C@H]2C[C@@H](N)[C@@H](O[C@H]3[C@@H](O)[C@H](O)[C@H](N)C[C@@H]3N)O[C@H]2[C@H]1O,-4%[40.3 µM],1%,-7%[20.6 µM],-13%,-3%[20.9 µM]
CN(C)C(=O)c1cc(C(=O)c2ccc(C(F)(F)F)cc2F)c[nH]1,-15%[10 µM],.,-19%,1%[46 µM],-2%
Cc1cc(C)c2c(N)c(C(=O)N3CCCCCC3)sc2n1,-2%,1.6µM*,-1%,-8%,?
CCN(CC)C(=O)c1oc2ccc(S(=O)(=O)N3CCCCCC3)cc2c1C,3%,-11%,10µM*,?,6%
CCC(C)(C)n1nnnc1C(c1cccs1)N1CCc2ccccc21 (stereo unspecified),-14%,-17%,?,?,14µM*
C=CCSc1nnc(NC(=O)c2ccc(S(=O)(=O)NCC3CCCO3)cc2)s1 (stereo unspecified),-17%,18µM*,0%,?,?
CC1CCN(S(=O)(=O)c2ccc(NC(=O)CSc3ncccc3C(=O)O)cc2)CC1,-8%,14µM*,-24%,0%,25µM*
COC(=O)c1c(NC(=S)Nc2ccc(CC(=O)O)cc2)sc(C)c1C,-1%[10 µM],-26%,9%,9%,25µM*
c1ccc(CCc2nn3c(Cn4cnc5ccccc54)nnc3s2)cc1,7%,16µM*,-29%,-25%,3.5µM*
Cc1[nH]c2ccccc2c1C(=O)NS(=O)(=O)Nc1ccc(Cl)cc1,0%,.,6%,9%[46 µM],0%
O=C(O)c1cc(-n2c(/C=C\c3ccc(F)cc3)nc3ccccc3c2=O)ccc1Cl,.,.,.,-7%[46 µM],.
CCOC(=O)c1c(C)oc2nc(C)nc(NCCc3ccc(S(N)(=O)=O)cc3)c12,.,.,.,-7%[46 µM],.
O=c1c(Cc2ccc(Cl)cc2)c(O)ccn1Cc1ccccc1,-1%[10 µM],-6%,?,?,-7%
N#Cc1cc2c(nc1SCc1cccnc1)CCCC2,-12%[10 µM],13µM*,-7%,?,?
CCOC(=O)C1CCCN(CC(=O)NC2=Nc3ccccc3N=C(C)C2c2ccccc2)C1 (stereo unspecified),5%[10 µM],-6%,1%,16%,4.5µM*
COc1ccc(C(=O)N/N=C/c2sc(N3CCOCC3)nc2-c2ccccc2)cc1OC,-47%,.,-19%,-16%[46 µM],-12%
CC(=O)C1C(c2ccc(OC(F)F)cc2)NC(=O)NC1(O)C(F)(F)F (stereo unspecified),-8%,-1%,-12%,6%,3%
Cc1ccc(-c2nn(-c3cc(N4CCNCC4)ccc3[N+](=O)[O-])c(=O)c3ccccc23)cc1,-87%,.,2%[9.22 µM],?,3%
Cc1nc2c(ncn2-c2ccccc2)c(=O)n1NC(=O)CN1CCN(C)CC1,12%[10 µM],.,28%[9.22 µM],.,.
CCC(CC)C(=O)Nc1nnc(SCC(=O)N2CCN(c3ccccc3OC)CC2)s1,26%[10 µM],-12%,-11%,-1%,13µM*
Brc1ccccc1-c1nnc2sc(Cc3ccccc3)nn12,4%[10 µM],16µM*,?,-29%,-14%
